{"source": "paper PMC7819943", "about": "“Rice protein-binding microarrays: a tool to detect cis-acting elements near promoter regions in rice”", "note": "The full ranking holds about 68,000 sequences; the median of “fluorescence intensity (a.u.)” is about 9,100, and the highest 2% start at about 16,000. Only a selection was taken, and the highest values are over-represented in it overall.", "data": [{"molecular_target": "OsWRKY34 (Oryza sativa, UniProt Q0JBA9 1-250)", "sequence (Q0JBA9 entry or part of it)": "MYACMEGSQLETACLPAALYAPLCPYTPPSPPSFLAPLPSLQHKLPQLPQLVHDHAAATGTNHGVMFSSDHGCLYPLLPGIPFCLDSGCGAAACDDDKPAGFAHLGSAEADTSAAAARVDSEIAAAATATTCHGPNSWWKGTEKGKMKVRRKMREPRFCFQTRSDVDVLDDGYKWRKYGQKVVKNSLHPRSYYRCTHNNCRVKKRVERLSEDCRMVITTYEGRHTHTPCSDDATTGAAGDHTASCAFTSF", "assay": "protein-binding microarray (RPBM); PBS, 2% BSA, 51.3 ng/ul salmon testes DNA, 50 uM zinc acetate, 200 nM TF, 25 C, 1 h; high values mean tight binding", "conditions": "protein: recombinant; tags: N-terminal polyhistidine and DsRed monomer fusion (pET32a); label: CyDye5-dUTP incorporated in the synthesized complementary strand; 3' TTTTT single-stranded linker to array surface; dsDNA, one strand shown", "in_short": "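A custom Agilent array was converted to double-stranded form by primer extension with Cy5-dUTP and blocked with 2% BSA. Protein at 200 nM in PBS with 2% BSA, salmon testes DNA and 50 µM zinc acetate was applied for 1 h at 25 °C, followed by washing. The proteins were polyhistidine–DsRed N-terminal fusions of transcription factors, expressed in E. coli BL21-CodonPlus and Ni–NTA-purified. The binding signal is per-feature fluorescence intensity (arbitrary units) from an Axon 4000B scanner.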", "values": [{"sequence": "TTTTTTCTGTAAGGTGTCATATTTCTTCAATTGATGGATACGGAGTCACCTAGTGCAG", "binding signal": "8340 fluorescence intensity (a.u.)"}, {"sequence": "GGCTTCAGTATGAATTCTTACACAACCGTTGGTGTGCTACCGGAGTCACCTAGTGCAG", "binding signal": "9250 fluorescence intensity (a.u.)"}, {"sequence": "ACCCTCGGACCGGTTTTTTTACTATGCCTCAAACATGTTCCGGAGTCACCTAGTGCAG", "binding signal": "9800 fluorescence intensity (a.u.)"}, {"sequence": "ATCCCTCTGGTCGTCTCCTACCTCTCGGTTTCTTCACCCTCGGAGTCACCTAGTGCAG", "binding signal": "14600 fluorescence intensity (a.u.)"}, {"sequence": "TTTTTTCGGTCTCGGTATCGGTCTTTTCGGTTCGATCTTACGGAGTCACCTAGTGCAG", "binding signal": "8400 fluorescence intensity (a.u.)"}, {"sequence": "GTAGGGGCGGGAGGGGAGGCGTGGTGGCGCCGGGCCGGCGCGGAGTCACCTAGTGCAG", "binding signal": "14900 fluorescence intensity (a.u.)"}, {"sequence": "GCGGCGTTGCGGATGGGGACGGGGACGGGGACGGCGGCGACGGAGTCACCTAGTGCAG", "binding signal": "10400 fluorescence intensity (a.u.)"}, {"sequence": "GGCCGGCGGGTGGCCGGGTGGGGAGGAGGTCGGCAGGGCGCGGAGTCACCTAGTGCAG", "binding signal": "9780 fluorescence intensity (a.u.)"}, {"sequence": "GGTGGCGGTTGCGGGTGGAGGGCCGCGGCGGTGCGACGAACGGAGTCACCTAGTGCAG", "binding signal": "8480 fluorescence intensity (a.u.)"}, {"sequence": "GTGGGGCGGTGGCTGCTGCATTGCATTGGGCGGGAGAGATCGGAGTCACCTAGTGCAG", "binding signal": "17200 fluorescence intensity (a.u.)"}, {"sequence": "CACTATCGGCAGTGCAGCCGGCGGCTGGGGCGGGGAGTACCGGAGTCACCTAGTGCAG", "binding signal": "9540 fluorescence intensity (a.u.)"}, {"sequence": "CGTACTGGGCTGGGCTGGGCTGGGATTCAACCGAACGGGGCGGAGTCACCTAGTGCAG", "binding signal": "20400 fluorescence intensity (a.u.)"}, {"sequence": "ATCACGGAGGAGGCGTTCGGGGAGGGAGGGTGGGGCGCGCCGGAGTCACCTAGTGCAG", "binding signal": "24400 fluorescence intensity (a.u.)"}, {"sequence": "ACTAGTGGGCTGCTTGGGTGGGGAGCCCGGGCCGGCAGATCGGAGTCACCTAGTGCAG", "binding signal": "12000 fluorescence intensity (a.u.)"}, {"sequence": "GCGGCTGGGGTTGCGGTGCAATCTGGGGCGGGGATGCGAACGGAGTCACCTAGTGCAG", "binding signal": "17100 fluorescence intensity (a.u.)"}, {"sequence": "AAGTGCTCGATCGGGAGCGGTGGTGGTGGTGGGGAGAGAGCGGAGTCACCTAGTGCAG", "binding signal": "11300 fluorescence intensity (a.u.)"}, {"sequence": "ACGGTGCCGAACGAGCTTGGGGATGGGGACGGCGGCGGGGCGGAGTCACCTAGTGCAG", "binding signal": "10200 fluorescence intensity (a.u.)"}, {"sequence": "CAATTTCCATGGTTTTCTTAGCATTCTCGTCTCTAGTATTCGGAGTCACCTAGTGCAG", "binding signal": "9610 fluorescence intensity (a.u.)"}, {"sequence": "AAACCCTAGCTCCGGATTCTTCTCCTCTCCTCCTTTCTTCCGGAGTCACCTAGTGCAG", "binding signal": "8070 fluorescence intensity (a.u.)"}, {"sequence": "GCGTGGTTGATTTTTAGTCTTGTCGACTTCGACTTTAAGCCGGAGTCACCTAGTGCAG", "binding signal": "9120 fluorescence intensity (a.u.)"}, {"sequence": "GCATTTCGTGTTCCCTTTTTGCCTTTTTTTCCCCTTTTCTCGGAGTCACCTAGTGCAG", "binding signal": "10300 fluorescence intensity (a.u.)"}, {"sequence": "GTTGACTCGCACTTTTTGTAATTATGTGTTACATGGTTTCCGGAGTCACCTAGTGCAG", "binding signal": "8810 fluorescence intensity (a.u.)"}, {"sequence": "ACGTGTCACCTTCTTATTCGCTGGGTTTTTTCTGGTGGGTCGGAGTCACCTAGTGCAG", "binding signal": "8770 fluorescence intensity (a.u.)"}]}]}
